The list is not random: actives were taken first. Their share in the collection is about 19%.
DT40 TDP1 CPT: qHTS for Inhibitors of human tyrosyl-DNA phosphodiesterase 1 (TDP1): qHTS in cells in presence of CPT; Potency, µM (highest dose often 46.2 µM), without a hit: at the top dose activity change, negative = growth inhibition, most hits filed as inhibitors; hit rate 12% among 420,000; chicken DT40 Tdp1-/-;hTDP1 cells + 20 nM CPT, ATP luminescence, 48 h; AID 686979, 2013; further: potency means the concentration at half of the fitted maximal effect; nearly all actives have a fitted effect of over 55% in size
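Chicken DT40 Tdp1-/- cells complemented with human TDP1, 400 cells/well, exposed to compounds plus 20 nM camptothecin for at least 48 h at 37 C; viability read as ATP content by CellTiter-Glo luminescence.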
IL1B secr inh: qHTS for Inhibitors of Inflammasome Signaling: IL-1-beta AlphaLISA Primary Screen; THP-1 LPS/ATP IL-1B secretion, AlphaLISA, 16 h; stronger effect = lower value; activity change, % at 57.5 µM; hit rate 4.7% among 360,000; AID 743279, 2014; in the data active means activity change below about -50%; inconclusive means mostly about -30% to -49%
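THP-1 cells pretreated 1 hr with compounds (up to 57.5 uM final), then stimulated with LPS (250 ng/mL final) plus ATP (1.25 mM final); secreted IL-1B measured by AlphaLISA after 16 hr, decreased signal indicating inhibition.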
HT1080-NT tox: qHTS for induction of synthetic lethality in tumor cells producing 2HG: qHTS for the HT-1080-NT fibrosarcoma cell line; hit rate 1.6% among 360,000; Potency, µM (doses to about 46.1 µM), for inactives: at the highest dose activity, negative = less viability, usual class: cytotoxic; AID 686970, 2013; HT-1080-NT fibrosarcoma viability, CellTiter-Glo ATP luminescence, 48 h;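 further: NT is the 2HG producing partner of a matched IDH1 knockdown line; potency means the concentration at half of the fitted maximal effect; 0% = DMSO-treated cells and -100% = media-only wells without cells; nearly all actives have a fitted effect of over 55% in size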
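HT-1080-NT; 750 cells/well; 5% FBS RPMI; 48 h compound, 37 degrees C; CellTiter-Glo luminescence; curve fitting and curve-class assignment.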
HT1080 IDH1KD tx: qHTS for induction of synthetic lethality in tumor cells producing 2HG: qHTS for the HT-1080-IDH1KD cell line; HT-1080 IDH1 knockdown viability, ATP luminescence, 48 h; hit rate 2% among 360,000; Potency, µM (highest dose often 46.1 µM), inactives show at the highest dose activity, negative = toxicity, actives largely listed as cytotoxic; AID 686971, 2013;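 further: potency means the concentration at half of the fitted maximal effect; 0% = DMSO wells and -100% = cell-free medium wells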
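HT-1080-IDH1KD cells (IDH1 knocked down), 750/well in RPMI with 5% FBS, treated with compound 48 h at 37 degrees C. Viability by CellTiter-Glo luminescence, normalised to DMSO and no-cell wells; concentration-response curves classed.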
ELG1 repair inh: qHTS screen for small molecules that inhibit ELG1-dependent DNA repair in human embryonic kidney (HEK293T) cells expressing luciferase-tagged ELG1; HEK293T ELG1-luciferase reporter, luminescence, 16 h; DNA damage induced by 5-fluorouridine; Potency, µM (top dose mostly 46.1 µM), for the others: top-dose activity change, negative = inhibition, actives largely listed as inhibitors; hit rate 2.3% among 330,000; further: potency means the concentration at half of the fitted maximal effect; nearly all actives have a fitted effect of over 55% in size
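Reporter activity after DNA damage by 5-fluorouridine is monitored. Compound-treated cells incubate 16 hr at 37 °C, then ONE-Glo is added for 30 min before luminescence reading.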
TDP1 cell noCPT: qHTS for Inhibitors of human tyrosyl-DNA phosphodiesterase 1 (TDP1): qHTS in cells in absence of CPT; DT40 Tdp1-/- hTDP1 cells, no CPT, ATP luminescence, 48 h; Potency, µM (titrated, usually from 46.2 µM), for inactives: at the top dose activity change, negative = growth inhibition, usual class: inhibitors; hit rate 15% among 420,000; further: potency means the concentration at half of the fitted maximal effect; nearly all actives have a fitted effect of over 55% in size
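Camptothecin absent (DMSO only). Human TDP1-complemented DT40 knockout cells, 400 cells/well, 37 °C for minimum 48 hr; ATP measured via CellTiter-Glo, 30 min dark incubation, luminescence.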
* marks the source's active call; other numbers are inactive results; ? = inconclusive; . = no result given; [ ] = dose if it differs, or a comment. Unless noted, the call rests on the fitted dose curve; in most records, active means well fitted curve in the direction sought with a large enough effect; inconclusive means small, poorly fitted or top-dose-only effect, or another doubt; inactive means no such curve, though single readings can be large; an effect the other way counts as inactive or inconclusive. Unless noted, on the % scale 0 is the no-effect control and ±100 the full control effect.

SMILES	DT40 TDP1 CPT	IL1B secr inh	HT1080-NT tox	HT1080 IDH1KD tx	ELG1 repair inh	TDP1 cell noCPT
CCC(C(=O)NC1CCCC1)N(C(=O)Cn1nnc(-c2ccc(OC)c(OC)c2)n1)C1CCCCC1 (stereo not given)	13µM*	?	8%[9.24 µM]	-5%	?	?
COc1ccc2c(CNCCc3ccccc3)c(C(=O)O)n(Cc3cccc(F)c3)c2c1	?	.	.	.	.	18µM*
COc1ccccc1OCc1nnc(SCC(=O)N2CCCCC2)o1	8%	13	6%	-9%	2%	7%
Cc1ccc([N+](=O)[O-])cc1S(=O)(=O)Nc1cccc(-c2ccc(N3CCOCC3)nn2)c1	-14%	6	-26%	-14%	?	?
COc1cc(C(=O)Oc2ccccc2/C=N/NC(=O)c2ccc(Cl)cc2Cl)cc(OC)c1OC	0.65µM*	79	?	?	?	0.92µM*
CC(C)C(=O)Nc1ccc(Nc2ccccc2)cc1	12µM*	-10	3%	-2%	20%	10µM*
Nc1c(C(=O)Nc2cccc(Cl)c2)sc2nc3c(cc12)CN(Cc1ccccc1)CC3	7.3µM*	.	.	.	.	15µM*
Cc1ccc(NC(=O)CSc2n[nH]c(-c3cccnc3)n2)c(Br)c1	3%	20	-1%	-2%	-9%	-1%
COc1c(C)cc(C(O)c2ncc(-c3ccc4ccccc4c3)[nH]2)cc1C (stereo not given)	?	0	?	?	.	?
COc1cccc(CNC(=O)c2ccc(NC(=O)N3CCCCc4ccccc43)cc2)c1OC	?	.	.	.	.	16µM*
COc1ccc(C)cc1NC(=O)Cn1c(=O)oc2cc(S(=O)(=O)NCc3ccccc3)ccc21	16µM*	.	.	.	.	15µM*
Cn1cccc1C(C#N)c1ncc(C(F)(F)F)cc1Cl (stereo not given)	?	-2	8%	-1%	?	7.3µM*
O=C(N/N=C/c1ccc([N+](=O)[O-])o1)c1cc(-c2ccc(-c3ccccc3)cc2)nc2ccccc12	4.1µM*	-8	?	?	?	0.46µM*
N#C/C(=C/c1ccc(Cl)cc1)c1nc(-c2ccc(Br)cc2)cs1	2%	.	.	.	.	-21%
O=C(c1ccc(Cl)cc1)N1CCN(c2ccnc3cc(Cl)ccc23)CC1	?	-92*	?	-28%	?	13µM*
COc1ccnc(Oc2ccccc2)c1C(=O)N/C=N/OCc1ccc(F)cc1Cl	?	?	?	16µM*	18µM*	?
O=C1ON=C(c2ccccc2)/C1=C/c1ccc(O)cc1	23µM*	-99*	10%	10%	?	?
Cc1cc(C=C2C(=O)c3ccccc3C2=O)c(C)n1-c1cccc(C(=O)O)c1	?	16	4%	1%	?	?
CNc1ccc2ncc(-c3ccccc3C(C)=O)n2n1	-19%	7	6%	11%	.	?
COc1ccc(S(=O)(=O)N2CCCCC2)cc1NC(=O)c1ccc(OC)c(OC)c1	-2%	?	5%	0%	?	-17%
O=C1CCCN1CCCNc1ncnc2c1[nH]c1ccc(Cl)cc12	?	?	-11%	?	2%	?
CN(C(=O)c1cc2c(s1)-c1ccc(Cl)cc1SC2)c1cccc(C(F)(F)F)c1	15µM*	.	.	.	.	16µM*
COc1ccc(C)cc1NC(=O)c1c(C)oc2ncn(CC(C)C)c(=O)c12	?	.	.	.	.	23µM*
COc1ccc(C(=O)NCC(=O)N=Nc2c(O)n(Cc3ccccc3)c3ccccc23)cc1OC	?	-7	-10%	-13%	?	16µM*
COc1ccccc1C(=O)OCc1cc(=O)n2c(C)csc2n1	4%	.	.	.	.	-29%
SMILES	DT40 TDP1 CPT	IL1B secr inh	HT1080-NT tox	HT1080 IDH1KD tx	ELG1 repair inh	TDP1 cell noCPT
O=C(CSc1nnc(CNc2ccc(F)cc2)o1)N1c2ccccc2Sc2ccccc21	21µM*	?	-20%	?	?	26µM*
CSc1ccccc1OCc1cc(C(=O)NC(C)c2cnn(C)c2)no1 (stereo not given)	?	-16	0%	-7%	18%	?
CCC(C(=O)NC(=O)NC(C)=O)c1ccccc1 (stereo not given)	-11%	.	.	.	.	-22%
CN(C(=O)Cn1c(=O)n(CCC(=O)NCc2ccc3c(c2)OCO3)c(=O)c2sccc21)c1ccccc1	-16%	.	.	.	.	-1%
COCC1CCCN(C(=O)c2ccc3oc(Cc4ccc(Cl)cc4)nc3c2)C1 (stereo not given)	23µM*	-10	5%	-15%	-22%	8.2µM*
COc1ccc(-c2cc(C)no2)cc1S(=O)(=O)NCCCN1CCCCCC1	-12%	-51*	-9%	-2%	12%	-3%
COc1ccccc1C(=O)Nc1ccc(C(=O)OCc2cc(=O)n3nc(C4CC4)sc3n2)cc1	-15%	.	.	.	.	-20%
CCOC(=O)C1(C)CCN1C(=O)c1cc(OC)ccc1Br (stereo not given)	?	60	13%	12%	.	?
COc1ccccc1NC(=O)c1cc2c(=O)oc3ccc(C)cc3c2s1	-6%	.	.	.	.	?
Cc1cc(C)cc(NC(=O)N2CCN(C)c3ncccc32)c1	9%	.	.	.	.	2%
c1ccc2c(c1)-c1cccc3cncc-2c13	-37%	-84*	16%	?	.	?
Cc1ccc(Nc2nc(C)cc(C)c2C(N)=O)c(C)c1	?	13	-1%	-2%	0%	6.5µM*
O=C(c1cccc(S(=O)(=O)N2CCOCC2)c1)N(Cc1ccc(F)cc1)Cc1ccco1	?	14	-4%	-4%	-21%	18µM*
Cc1cc(C)c(Cn2c(=O)n(-c3ccccc3Cl)c(=O)c3c(C)c(C(=O)N(C)C)sc32)c(C)c1	-5%	.	.	.	.	-2%
Cc1cc(C(=O)COc2ccc(F)cc2Br)c(C)n1C	-12%	?	5%	0%	?	-12%
COc1ccc2cc(C(=O)NCc3ccccc3CN3CCCC3)ccc2c1	?	-68*	-14%	-22%	?	?
O=C(N/N=C/c1ccc([N+](=O)[O-])cc1)c1[nH]ncc1Br	-13%	-17	-1%	0%	?	-19%
CC(C)NC(=S)NNc1ncnc2sc3c(c12)CC(C)(C)OC3	-5%	33	7%	1%	.	?
COCCCNC(=O)CCCN1C(=O)CCn2nc(-c3cn(C)c4ccccc34)cc21	0%	.	.	.	.	-20%
Cc1noc(C)c1C(=O)N1CCC2(CC1)CCN(c1ccccn1)CC2	-15%	.	.	.	.	?

Assay outcomes (PubChem)
